# Screens deposited in PubChem by several laboratories.
# Most compounds without a hit are left out; they make up all but 32% or so of the library.
# CYP2C19 inhib: inhibitors of human CYP2C19 | 96,000 tested, 21% active | P33261 | inhibition, % at 5 µM | CYP2C19 Supersomes, luciferin-H EGE luminescence, 30 min;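 active = CYP2C19 inhibition above a set limit at 5 µM in the primary screen, cut at about 50% in these data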;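 note: plate controls were negative control wells for no effect and 2.5 mM tranylcypromine positive control for full effect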
# Target sequence (P33261 whole entry, looked up): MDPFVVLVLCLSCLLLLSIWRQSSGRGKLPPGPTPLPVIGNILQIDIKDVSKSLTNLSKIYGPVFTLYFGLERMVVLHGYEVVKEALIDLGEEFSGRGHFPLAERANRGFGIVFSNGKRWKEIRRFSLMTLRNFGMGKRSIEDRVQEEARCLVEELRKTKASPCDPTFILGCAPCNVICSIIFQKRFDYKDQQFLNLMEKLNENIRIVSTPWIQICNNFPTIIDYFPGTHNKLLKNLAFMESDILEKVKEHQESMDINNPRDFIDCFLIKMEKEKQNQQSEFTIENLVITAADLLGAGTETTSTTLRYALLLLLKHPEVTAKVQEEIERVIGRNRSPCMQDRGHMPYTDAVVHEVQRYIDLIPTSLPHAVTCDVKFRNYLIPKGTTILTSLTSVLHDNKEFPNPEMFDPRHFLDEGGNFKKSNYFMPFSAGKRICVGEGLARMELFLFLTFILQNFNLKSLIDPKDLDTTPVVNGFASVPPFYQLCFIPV
# CYP2C19 act: increases human CYP2C19 enzyme activity; activation factor at 5 µM; P33261; 96,000 tested, under 10 active; recombinant CYP2C19, luciferin-H EGE luminescence; active compounds read high; 0 = fully inhibited enzyme, 1 = untreated enzyme;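 active = activation factor of at least 2 at 5 µM in the primary screen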;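 note: 0 = wells with 2.5 mM tranylcypromine and 1 = vehicle-only wells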
# CYP2C9 inh: human CYP2C9 inhibition; P11712; 96,000 tested, 20% active; inhibition, % at 5 µM; AID 777; CYP2C9 Supersomes, luciferin-H conversion, luminescence;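 active = blocking of liver enzyme CYP2C9 beyond about 50% at 5 µM, limit read from the data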
# PostGolgi ctrl: growth of the yeast control strain, post-Golgi counter-screen; efflux-deficient yeast background strain, growth absorbance A615, 16 h; 98,000 tested, 5% active; AID 738; inhibition, % at 10 µM
# PostGolgi yeast: growth inhibition of a yeast mutant, post-Golgi transport screen; AID 739; 98,000 tested, 0.9% active; post-Golgi transport phenotypic cell assay; inhibition, % at 10 µM;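 note: yeast cells grown in 1536-well plates; yeast grown about 18 h at 30C before absorbance read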
# CYP2C9 activ: CYP2C9 (human) activation. P11712. recombinant CYP2C9, luciferin-H conversion, luminescence; active compounds read high; factor 1 = untreated enzyme, 0 = blocked. activation factor at 5 µM. 96,000 tested, 1.4% active;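 active = activation factor of 2 or more for CYP2C9 at a 5 µM dose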;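 note: 0 = sulfaphenazole-blocked wells and 1 = vehicle-only wells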
# * marks the source's active call; other numbers are inactive results. Cut-off read from the data, not from the text of the source, unless noted: active = inhibition above about 30%; inactive = the rest.
SMILES,CYP2C19 inhib,CYP2C19 act,CYP2C9 inh,PostGolgi ctrl,PostGolgi yeast,CYP2C9 activ
COc1ccccc1Oc1ccc(S(=O)(=O)NCc2ccccn2)cc1,44,0.6,28,15,-1,0.7
COc1ccc(OC)c(CNc2nc3ccccc3n2CCN2CCCCC2)c1,55*,0.5,17,-2,7,0.8
CC(C(=O)Nc1ccccc1C(=O)N1CCCC1)n1nnc2ccccc21 (stereo not drawn),39,0.6,5,-8,13,1
O=C(Nc1ccccc1)c1ccc(NC2CCCCC2)c(S(=O)(=O)N2CCOCC2)c1,83*,0.2,82*,28,-1,0.2
COc1ccc(CN2CCCCC2C)cc1C (stereo not drawn),40,0.6,-4,10,4,1
Cc1ccc(C(=O)NNC(=O)CSc2nnc3c(n2)[nH]c2ccc(C)cc23)cc1,-18,1.2,-18,-4,-14,1.2
O=C(OCCN1C(=O)c2ccccc2C1=O)C1CCN(S(=O)(=O)c2cccs2)CC1,86*,0.1,97*,15,-7,0
CCN(C(=O)CCN1C(=O)c2ccccc2C1=O)C1CCCCC1,78*,0.2,-45,-3,8,1.4
COCCSc1ccccc1C(=O)Nc1cc(C)on1,5,0.9,5,1,-10,1
O=C(Nc1cc(C(F)(F)F)ccc1N1CCOCC1)c1ccc2ccccc2n1,31,0.7,60*,6,4,0.4
CCCC(=O)NCCCc1nc2ccccc2[nH]1,-6,1.1,-8,-7,12,1.1
COc1cccc(CC2CC(=O)N(CCc3ccc4c(c3)OCO4)C2=O)c1 (stereo not drawn),96*,0,47,17,4,0.5
CC(C)CCN(C(=O)CNC(=O)c1ccco1)C(C(=O)NC1CCCCC1)c1ccco1 (stereo not drawn),70*,0.3,51*,16,12,0.5
Cc1cc(C)n2ncc(C(=O)NCc3ccc(Cl)cc3)c2n1,75*,0.2,44,21,-7,0.6
Cc1onc(-c2ccccc2Cl)c1C(=O)N1CC(C)OC(C)C1 (stereo not drawn),14,0.9,-6,6,8,1.1
Cc1ccccc1N1CCN(CCCN2C(=O)CC(=C(c3ccccc3)c3ccccc3)C2=O)CC1,73*,0.3,50*,16,-6,0.5
CCc1ccc2[nH]c(=O)c(CN(Cc3ccco3)S(=O)(=O)c3ccc4c(c3)OCCO4)cc2c1,-7,1.1,-10,11,0,1.1
O=C1c2ccccc2S(=O)(=O)N1CC(O)COc1ccc(Br)cc1 (stereo not drawn),100*,0,69*,1,-2,0.3
O=C(c1ccc2c(c1)OCO2)N1CCCc2ccccc21,83*,0.2,4,1,-3,1
CCCOc1ccccc1C(=O)N(Cc1ccco1)C1CCS(=O)(=O)C1 (stereo not drawn),-3,1,0,2,-22,1
CCSc1nc(C2CC2)cc(-c2cccs2)c1C#N,68*,0.3,41,2,14,0.6
O=C(CC12CC3CC(CC(C3)C1)C2)N1CCCC1,14,0.9,-3,25,-6,1
Cc1ccc(CN2CC(C(=O)Nc3cc(S(C)(=O)=O)ccc3Cl)CC2=O)cc1 (stereo not drawn),13,0.9,38,3,2,0.6
CCc1nnc(NC(=O)Cn2nc(-c3ccccc3OC)ccc2=O)s1,-16,1.2,63*,-1,1,0.4
O=C(Oc1ccc2c3c(c(=O)oc2c1)CCCC3)c1ccco1,24,0.8,-114,4,4,2.1*
SMILES,CYP2C19 inhib,CYP2C19 act,CYP2C9 inh,PostGolgi ctrl,PostGolgi yeast,CYP2C9 activ
O=C(CN1CCN(c2ccccc2)CC1)Nc1nnc(-c2ccccc2)s1,4,1,0,3,4,1
O=C(CSc1nc2ccccc2c(=O)n1Cc1ccco1)N1CCCCCC1,58*,0.4,95*,27,2,0.1
Cc1cc(Cl)ccc1N(CC(=O)N=Nc1c(O)[nH]c2ccccc12)S(C)(=O)=O,76*,0.2,53*,10,4,0.5
Cc1cc(C)cc(N(CC(=O)N2CCn3c2nc2ccccc23)S(=O)(=O)c2c(C)noc2C)c1,24,0.8,48,13,-6,0.5
CCc1ccc(C(=O)CSc2ncn[nH]2)cc1,75*,0.3,31,1,-4,0.7
O=C(c1ccc2snnc2c1)N1CCN(c2ccccc2)CC1,100*,0,65*,-3,-3,0.3
Cc1ccc(S(=O)(=O)N2CCCOC2)cc1,41,0.6,-11,0,1,1.1
O=C(Nc1ccc2c(c1)OCO2)c1cccs1,43,0.6,26,-8,13,0.7
COc1ccc(NC(=O)NCc2cccnc2)cc1OC,32,0.7,37,4,-7,0.6
Cc1ccc(S(=O)(=O)c2c(C)cc(C)nc2Cl)c(C)c1,100*,0,-85,-4,-8,1.8
CC(=O)Oc1ccc(C2OC(=O)c3ccccc3N2C(C)=O)cc1 (stereo not drawn),8,0.9,9,6,1,0.9
N#Cc1ccccc1Cn1c(-c2cscn2)nc2ccccc21,50*,0.5,24,17,16,0.8
CCOc1cc(C2C(C(=O)c3ccccc3)=C(C(=O)OC)Nc3nnnn32)ccc1O (stereo not drawn),-17,1.2,-1,10,-10,1
Cc1ccc(-c2noc(CCC(=O)NCc3ccc4c(c3)OCO4)n2)cc1,8,0.9,9,7,2,0.9
O=C(COc1ccc(/C=N/NC(=O)c2cc3ccccc3o2)cc1Br)Nc1ccccc1,11,0.9,43,-5,10,0.6
O=C1CSC(c2cn(-c3ccccc3)nc2-c2cc3ccccc3oc2=O)N1Cc1ccco1 (stereo not drawn),55*,0.4,76*,28,6,0.2
O=[n+]1c2c(n([O-])c3ccccc31)CCCC2,0,1,23,10,-15,0.8
CCOC(=O)c1cccc(NC(=O)/C(=C\c2ccccc2)NC(=O)c2ccccc2Cl)c1,-5,1.1,56*,6,-4,0.4
CNC(=O)c1ccccc1S(=O)(=O)c1ccccc1C#N,13,0.9,10,-2,0,0.9
COc1ccc(CCN2C(=O)C(O)=C(C(=O)c3ccco3)C2c2cccs2)cc1OC (stereo not drawn),1,1,53*,12,2,0.5
CCOc1cc(C)nc(NCCc2ccc(OC)c(OC)c2)n1,66*,0.3,21,0,-10,0.8
Cc1cccc(NC(=O)CCCN2C(=O)c3cccc4cccc(c34)C2=O)c1,-7,1.1,-53,5,1,1.5
COc1ccc(CCNC(=O)NC(C(F)(F)F)C(F)(F)F)cc1OC,23,0.8,4,16,6,1
CCN(CC)c1ccc(NC(=O)CN2CCN(c3ccccc3F)CC2)cc1,55*,0.4,46,8,-3,0.5
CCCOc1ccc2c3c(c(=O)oc2c1)CCCC3,59*,0.4,33,17,-4,0.7
CC(=O)c1cccc(N(C(=O)c2ccco2)C(C(=O)NC2CCCC2)c2ccncc2)c1 (stereo not drawn),20,0.8,16,-11,4,0.8
